# In PubChem BioAssay AID1745846 (National Center for Advancing Translational Sciences (NCATS), 2022):
# Screen size: about 1,400 compounds; about 30 (2%) were called active. Where a call stands in place of a potency, no number is given. Another 15% or so got no clear call; they are omitted. Calls follow the shape of the dose curve; as a rule, active = well fitted inhibition curve with a large enough effect; inconclusive = small, poorly fitted or top-dose-only effect; inactive = flat fitted curve, though single readings scatter. Only a selection was taken, and actives are over-represented in it overall.
# Assay: Firefly Luciferase Counterscreen for Inhibitors of ATXN expression
# Settings: luminescence; series mostly up to 57.5 µM
# Source text: University of Utah School of Medicine, Salt Lake City, Utah
# Spinocerebellar ataxia type 2 (SCA2) is a multisystem neurodegenerative disease caused by a dominantly acting mutation leading to expansion of a polyQ domain in the ataxin-2 protein (ATXN2). SCA2 patients develop progressive ataxia and later lose function in other neuronal systems. Prominent parkinsonian signs develop in some patients. Like many neurodegenerative disorders, no symptomatic or disease-modifying treatments are known.
# The primary objective of the proposed research is to identify compounds inhibiting ATXN2 expression and to test them for efficacy in SCA2 mouse models. We have developed a cell-based assay paired with an in vivo mouse model using identical luciferase expression constructs. This approach takes advantage of an ATXN2-luciferase transgene, with the luciferase gene flanked by the upstream and downstream portions of the ATXN2 gene. Here we describe a 5-7 dose quantitative high thoroughput screen (qHTS) for compounds lowering ATXN2 expression. We screened the NIH Molecular Libraries Small Molecule Repository (MLSMR) and NCGC's mechanistically annotated (MIPE) and drug repurposing (NPC) collections of compounds for lowering expression of an ATXN2-luciferase reporter in HEK-293 cells. The assay is a multiplexed cell viability assay to ensure target reduction in the absence of cytotoxicity. Secondary qHTS assays included a CMV-luciferase reporter expressed in HEK-293 cells as well as a biochemical assay using recombinant luciferase to detect inhibitors of the reporter enzyme. Compounds that inhibit ATXN2 expression but is not cytotoxic were selected for confirmatory and secondary screens.
# PROTOCOL TABLE (as described by Inglese J, Shamu CE and Guy RK. 2007)
# SEQUENCE No. (e.g., 1, 2, 3, etc.); […] (e.g., Cells, Incubation, Reagent, etc.); VALUE; DESCRIPTION.
# 2; Compounds; 23 nL; Kalypsis pintool (Wako USA) equipped with a 1536-well pin head.
# 3; Enzyme; 1 uL; recombinant firefly luciferase (prepared in 50 mM Tris HCl pH7.5, 10 mM MgCl2, 0.05% BSA, 0.01% Tween20) at final concentration of 10 nM. Wells containing buffer only were used as control (set as 100% inhibition when normalizing data).
# 4; Incubation; 10 min; room temperature.
# 5; Detection; Luminescence; Viewlux plate reader (PerkinElmer).
# NOTES (numbers refer to Sequence numbers above)
# 1. Luciferase substrate is added to 1536 well, Greiner white assay plate. Evaporation was prevented by covering assay plates with metal lids containing holes to allow gas diffusion.
# 2. Compounds were added in a dose response manner with the final concentrations of 57, 11.4, 2.28, 0.46, 0.091, 0.018, 0.0037 uM. Vehicle-only plates, with DMSO being pin-transferred to columns 5-48, were inserted uniformly at the beginning and the end of each library to monitor and record any shifts in assay performance.
# 3. Recombinant firefly luciferase (10 nM final concentration) is added to the assay plate.
# 5. End-point luminescence is then measured on the Viewlux (PerkinElmer) imager equipped with a clear emission filter using a 2 sec exposure.
# Inglese J, Shamu CE and Guy RK, Reporting data from high throughput screening of small molecule libraries, Nature Chemical Biology, 2007, 3(8): 438-441. doi.org/10.1038/nchembio0807-438.
# Potency is read from the fitted curve at half-maximal effect.
row,Compound,Potency
1,COc1ccc(CSCC(=O)N/N=C/c2ccccc2O)cc1,inactive
2,O=C(CSc1nnc(-c2ccc(Br)cc2)o1)Nc1cccc(C(=O)O)c1,3.98 µM (active)
3,COc1ccc(Cl)cc1C(Nc1cccnc1)c1ccc2cccnc2c1O (stereo not given),inactive
4,CC(C)c1ccc(S(=O)(=O)c2cc3cc(Br)ccc3oc2=O)cc1,inactive
5,Cc1ccccc1C(=O)N/N=C/c1ccc([N+](=O)[O-])s1,3.55 µM (active)
6,Cc1cccc(OCC(=O)Nc2ccc3c(c2)nc(CCN2CCN(c4ccccn4)CC2)n3C)c1,inactive
7,CCCC(=O)N1CCCC(c2cc(C(=O)Nc3ccccc3)no2)C1 (stereo not given),1.41 µM (active)
8,O=[N+]([O-])c1c(Nc2ccccn2)cc(Cl)c2nonc12,inactive
9,COc1ccc(-c2csc(NC(=O)C3CCN(c4ncnc5sc(C)c(C)c45)CC3)n2)cc1OC,inactive
10,COc1ccc(CC2C(=O)NC(C)C(=O)N(C)C3Cc4ccc(cc4)Oc4cc(ccc4O)CC(C(=O)NC(C)C(=O)NC(C)C(=O)N2C)N(C)C3=O)cc1 (stereo not given),inactive
11,O=C(CNC(=O)c1ccccc1Br)N/N=C/c1ccccc1O,inactive
12,Cc1cc(C)nc(N/N=C2/CCCC/C2=C\c2ccccc2)n1,inactive
13,Cc1ccc(-c2cn(-c3ccc(OC(F)F)cc3)c3[n+]2CCCCC3)cc1,inactive
14,COc1ccc(NC(=O)c2cc(-c3cc(Cl)ccc3OC)n[nH]2)cc1OC,inactive
15,CC(C)Nc1nc(NCCOc2ccccc2)c2sccc2n1,inactive
16,CC[n+]1ccccc1/C=C1\Sc2ccc(C)cc2N1C,inactive
17,Cc1ccc(C(NC(=O)C2CCN(Cc3ccc(Cl)c(Cl)c3)CC2)c2ccccn2)cc1 (stereo not given),inactive
18,CCC(=O)NNC(=S)NC(=O)c1ccc(C)cc1,inactive
19,O=C(Nc1ccc(OC(F)(F)F)cc1)N1CCN(c2ccnc3cc(Cl)ccc23)CC1,inactive
20,COc1ccc(C(=O)NNC(=S)NC(=O)c2ccccc2)cc1,inactive
21,C=CCc1cccc(/C=N/NC(=O)C[n+]2ccccc2)c1O,inactive
22,O=C(Nc1ccc(N2CCN(C(=O)c3cccs3)CC2)c(Cl)c1)c1cccnc1,inactive
23,CCc1ccc(NC(=O)COc2ccc(/C=C(/C#N)c3nc4ccccc4[nH]3)cc2OC)cc1,inactive
24,CCc1ccccc1OCC(=O)Nc1nc(-c2cccnc2)cs1,inactive
25,CC1(C(=O)NCc2ccccc2Br)CCN1C(=O)Cc1ccc(-c2ccccc2)cc1 (stereo not given),inactive

row,Compound,Potency
1,CC(OC(=O)c1cc(Br)ccc1O)C(=O)Nc1ccc(S(=O)(=O)N2CCCC2)cc1 (stereo not given),inactive
2,O=C(NC1=CC(=O)c2ccccc2C1=O)c1ccccc1,12.6 µM (active)
3,COc1ccccc1NC(=O)CSc1n[nH]c(-c2ccccn2)n1,inactive
4,CN1CCC(NC(=O)c2cc(-c3cccc(Br)c3)nc3ccccc23)CC1,inactive
5,CC(=O)Oc1ccc(N(C(C)=O)S(=O)(=O)c2ccc(C)cc2C)c2ccccc12,inactive
6,CSCc1nnc(NC(=O)c2ccc(S(=O)(=O)N3CCCCC3C)cc2)o1 (stereo not given),inactive
7,Cn1c(=O)c2c(nc(CN3CCN(Cc4ccccc4)CC3)n2Cc2ccc(Cl)cc2)n(C)c1=O,inactive
8,COc1ccc2oc(/C=C/N(C)C)c(C(=O)c3ccc(Cl)cc3)c2c1,inactive
9,CCc1sc(C(=O)Nc2nc(-c3ccccn3)cs2)cc1C,6.31 µM (active)
10,CCn1c(C)cc(C(=O)COC(=O)c2ccccc2[N+](=O)[O-])c1C,0.0178 µM (active)
11,NS(=O)(=O)c1ccc(CCNc2ncnc3c2c(-c2ccccc2)cn3-c2ccc(F)cc2)cc1,inactive
12,CC(Oc1ccc(F)cc1)C(=O)Nc1nc(-c2ccccn2)cs1 (stereo not given),inactive
13,COc1cccc(CNc2nc(NCc3ccccc3)nc3ccsc23)c1,inactive
14,Cc1cc2sc3ccc(C#CC4(O)CCCCC4)cc3c(=O)c2cc1C,0.251 µM (active)
15,CC[C@H]1CN2CCc3cc(OC)c(OC)cc3C2C[C@@H]1C[C@H]1NCCc2cc(OC)c(OC)cc21 (stereo not given in full),inactive
16,COc1ccccc1Cc1c(-c2ccco2)nc2c(C)cc(Br)cn12,15.8 µM (active)
17,O=C(Nc1nc(-c2ccccn2)cs1)c1ccc(F)c(S(=O)(=O)N2CCOCC2)c1,inactive
18,CC1(C)Cc2ccccc2C(NNC(=O)c2ccccn2)=N1,inactive
19,COc1ccc(CC(N)c2csc(NC(=O)c3ccccc3OC)n2)cc1 (stereo not given),inactive
20,Cc1c(C(=O)N2c3ccccc3Sc3ccccc32)cccc1[N+](=O)[O-],inactive
21,CC(=NNc1nc2ccccc2o1)c1ncccn1,14.1 µM (active)
22,Cc1nc2c(OCc3cccc(Cl)c3)cccn2c1N(C)Cc1cccs1,inactive
23,COc1ccc(C(NC(=O)c2cccnc2)c2cc(Cl)c3cccnc3c2O)cc1OC (stereo not given),inactive
24,COc1cccc(/C=N/NC(=O)c2c(C)nc3ccc(Cl)cn23)c1O,inactive
25,NC(Cc1ccccc1)c1csc(Nc2ccc(C(F)(F)F)cn2)n1 (stereo not given),inactive
